Active and inactive are the calls of the source.
Assays:
[1] = binders of probe aFSTL3 on microarray, primary screen, stem cell growth factor project, biochemical, small-molecule microarray, fluorescence 635/667 (AID 1064); conditions: higher = more signal;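 also: measures binding of the biotinylated anti-FSTL3 antibody to printed compounds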
[2] = binders from COS7 lysate, DM2A8 probe, primary screen, torsin A project, cell lysate, small-molecule microarray, fluorescence 635/667 (AID 1065); conditions: higher = more signal, COS7 lysate expressing mutant human TOR1A
[3] = binders of probe aFGF2 on microarray, primary screen, stem cell growth factor project, biochemical, small-molecule microarray, fluorescence 635/667 (AID 1067); conditions: higher = more signal;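 also: measures binding of biotinylated aFGF2 protein to printed compounds on slides; z-score merges feature fluorescence and signal-to-noise across triplicate slides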
[4] = binders of probe aFGF10 on microarray, primary screen, stem cell growth factor project, biochemical, small-molecule microarray, fluorescence 635/667 (AID 1071); conditions: higher = more signal;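 also: score merges 667 nm spot intensity and signal to noise from triplicate slides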
[5] = target: Neurogenic locus notch homolog protein 2 (Homo sapiens) (UniProt Q04721); experiment: Notch2 binders on small-molecule microarrays, primary screen, biochemical, small-molecule microarray, 635 nm fluorescence, stem cell growth factors (AID 1073); conditions: Notch2 binding, higher = more signal
Neurogenic locus notch homolog protein 2 (Homo sapiens), sequence (Q04721 whole entry, looked up, canonical isoform): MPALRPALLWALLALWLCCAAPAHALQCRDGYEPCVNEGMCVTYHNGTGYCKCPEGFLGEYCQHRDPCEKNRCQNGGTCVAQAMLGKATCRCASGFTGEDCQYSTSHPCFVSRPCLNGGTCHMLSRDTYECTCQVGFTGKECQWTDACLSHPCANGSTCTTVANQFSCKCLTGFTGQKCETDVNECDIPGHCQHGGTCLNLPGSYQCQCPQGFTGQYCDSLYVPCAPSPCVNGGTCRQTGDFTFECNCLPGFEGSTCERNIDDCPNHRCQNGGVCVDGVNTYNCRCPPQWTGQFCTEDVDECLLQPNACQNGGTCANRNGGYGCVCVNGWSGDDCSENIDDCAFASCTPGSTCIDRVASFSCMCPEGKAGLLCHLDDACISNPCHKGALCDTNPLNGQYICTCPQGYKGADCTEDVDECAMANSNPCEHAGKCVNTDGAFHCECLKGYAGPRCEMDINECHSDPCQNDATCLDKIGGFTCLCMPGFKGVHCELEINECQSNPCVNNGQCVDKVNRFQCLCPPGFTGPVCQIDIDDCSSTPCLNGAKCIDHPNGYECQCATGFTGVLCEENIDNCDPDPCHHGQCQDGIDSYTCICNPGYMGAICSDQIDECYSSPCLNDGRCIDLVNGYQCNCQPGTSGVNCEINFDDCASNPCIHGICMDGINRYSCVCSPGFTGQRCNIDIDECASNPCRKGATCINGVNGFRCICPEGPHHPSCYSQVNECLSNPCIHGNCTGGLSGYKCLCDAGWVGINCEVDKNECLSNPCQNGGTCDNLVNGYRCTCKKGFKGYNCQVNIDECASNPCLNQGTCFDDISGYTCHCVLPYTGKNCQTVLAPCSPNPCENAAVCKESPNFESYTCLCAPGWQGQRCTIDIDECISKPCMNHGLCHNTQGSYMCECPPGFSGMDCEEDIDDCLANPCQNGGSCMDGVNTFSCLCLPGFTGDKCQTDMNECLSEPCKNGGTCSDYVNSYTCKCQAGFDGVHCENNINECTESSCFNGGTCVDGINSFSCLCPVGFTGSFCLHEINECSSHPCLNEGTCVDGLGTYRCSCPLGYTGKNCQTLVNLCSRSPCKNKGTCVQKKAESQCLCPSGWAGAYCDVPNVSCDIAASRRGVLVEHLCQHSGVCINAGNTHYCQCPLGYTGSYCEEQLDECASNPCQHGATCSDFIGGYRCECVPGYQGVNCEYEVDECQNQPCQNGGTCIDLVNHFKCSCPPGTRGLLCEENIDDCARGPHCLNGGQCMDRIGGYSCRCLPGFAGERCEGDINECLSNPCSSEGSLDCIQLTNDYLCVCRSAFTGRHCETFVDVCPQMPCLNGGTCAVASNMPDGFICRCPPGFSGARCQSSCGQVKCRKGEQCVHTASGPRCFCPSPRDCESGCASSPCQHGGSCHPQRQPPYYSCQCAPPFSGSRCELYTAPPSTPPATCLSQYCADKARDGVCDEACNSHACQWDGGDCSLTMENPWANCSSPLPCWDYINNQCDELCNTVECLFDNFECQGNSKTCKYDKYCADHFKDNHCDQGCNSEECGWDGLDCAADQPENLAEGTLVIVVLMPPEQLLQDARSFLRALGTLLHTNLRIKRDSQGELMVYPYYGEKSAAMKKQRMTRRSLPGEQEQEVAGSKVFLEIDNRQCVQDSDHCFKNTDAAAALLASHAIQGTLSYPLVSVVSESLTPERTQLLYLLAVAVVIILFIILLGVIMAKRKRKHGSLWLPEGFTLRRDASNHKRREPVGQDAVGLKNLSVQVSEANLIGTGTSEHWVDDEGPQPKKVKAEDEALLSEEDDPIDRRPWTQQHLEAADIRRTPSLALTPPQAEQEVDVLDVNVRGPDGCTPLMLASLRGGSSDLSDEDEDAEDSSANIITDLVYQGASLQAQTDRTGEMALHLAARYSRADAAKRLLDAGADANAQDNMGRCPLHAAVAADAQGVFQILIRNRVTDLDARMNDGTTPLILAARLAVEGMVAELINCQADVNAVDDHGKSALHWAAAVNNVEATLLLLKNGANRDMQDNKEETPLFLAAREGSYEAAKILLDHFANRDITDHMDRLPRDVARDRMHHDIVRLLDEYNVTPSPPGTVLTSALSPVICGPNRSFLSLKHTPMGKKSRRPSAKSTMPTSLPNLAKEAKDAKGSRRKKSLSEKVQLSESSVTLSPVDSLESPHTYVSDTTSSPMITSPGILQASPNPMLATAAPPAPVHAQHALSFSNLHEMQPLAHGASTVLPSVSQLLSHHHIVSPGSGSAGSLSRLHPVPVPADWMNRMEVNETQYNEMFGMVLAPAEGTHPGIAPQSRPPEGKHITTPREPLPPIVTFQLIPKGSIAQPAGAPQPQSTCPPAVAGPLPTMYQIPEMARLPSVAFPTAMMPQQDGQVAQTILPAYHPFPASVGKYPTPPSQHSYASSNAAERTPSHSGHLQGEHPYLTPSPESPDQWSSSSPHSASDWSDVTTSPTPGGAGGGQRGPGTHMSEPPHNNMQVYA

[6] = target: Pro-neuregulin-1, membrane-bound isoform (Homo sapiens) (UniProt Q02297); experiment: NRG1 binders on small-molecule microarrays, primary screen, psychiatric disease protein project, biochemical, small-molecule microarray, fluorescence 635/667 (AID 1075); conditions: NRG1 binding, 635 nm fluorescence, higher = more signal;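 also: score combines 667 nm spot fluorescence with signal to noise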
Pro-neuregulin-1, membrane-bound isoform (Homo sapiens), sequence (Q02297 whole entry, looked up, the tested form may be a part, canonical isoform): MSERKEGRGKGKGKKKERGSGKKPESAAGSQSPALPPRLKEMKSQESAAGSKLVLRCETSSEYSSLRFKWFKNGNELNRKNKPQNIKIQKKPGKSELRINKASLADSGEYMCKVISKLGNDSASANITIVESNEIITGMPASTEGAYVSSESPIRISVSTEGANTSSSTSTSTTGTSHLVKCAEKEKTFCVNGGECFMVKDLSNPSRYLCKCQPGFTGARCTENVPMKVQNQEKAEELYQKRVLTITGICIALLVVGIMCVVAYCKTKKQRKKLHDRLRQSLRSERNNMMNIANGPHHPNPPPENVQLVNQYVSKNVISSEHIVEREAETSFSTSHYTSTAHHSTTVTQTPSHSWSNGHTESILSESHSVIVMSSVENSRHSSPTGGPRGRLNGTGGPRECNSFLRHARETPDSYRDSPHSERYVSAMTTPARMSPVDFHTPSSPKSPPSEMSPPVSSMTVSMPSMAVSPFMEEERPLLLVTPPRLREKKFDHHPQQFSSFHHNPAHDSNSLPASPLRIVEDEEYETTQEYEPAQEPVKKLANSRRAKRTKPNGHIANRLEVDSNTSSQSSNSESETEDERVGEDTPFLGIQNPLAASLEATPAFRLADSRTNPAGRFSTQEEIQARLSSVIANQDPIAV

[7] = tested on: Neuregulin-1 EGF-like domain; experiment: binders of neuregulin-1 EGF-like domain, primary screen, biochemical, small-molecule microarray, 635 nm fluorescence (AID 1081); conditions: small-molecule microarray binding, higher = more signal;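 also: binding of the protein to compounds printed on small-molecule microarray slides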
[8] = FRG1 promoter luciferase signal modulators, primary screen, FRG1 inhibition for FSHD, cell-based, C2C12 myotubes, firefly/Renilla luciferase, luminescence (AID 1084); conditions: higher = more signal, called active from +8 up or from −8 down
[9] = binders of probe aFST on microarray, primary screen, stem cell growth factor project, biochemical, small-molecule microarray, fluorescence 635/667 (AID 1086); conditions: higher = more signal;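 also: score merges 667 nm fluorescence with signal-to-noise of each printed compound spot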
[10] = binders of probe aHhip on microarray, primary screen, stem cell growth factor project, biochemical, small-molecule microarray, fluorescence 635/667 (AID 1087); conditions: higher = more signal;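 also: score merges spot fluorescence at 667nm with spot signal to noise ratio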

Row | SMILES | composite z-score [1] | composite z-score [2] | composite z-score [3] | composite z-score [4] | composite z-score [5] | composite z-score [6] | composite z-score [7] | z-score [8] | composite z-score [9] | composite z-score [10]
1 | O=C1c2ccccc2[C@](Cc2ccccc2I)(C(=O)NC2CC2)[C@H](c2ccc(CO)cc2)N1C1CCCCC1 | -0.0129 | 0.677 | -0.0989 | 0.418 | 1.48 | 1.62 | 1.41 | -4.4 (inactive) | 1.37 | -0.926
2 | O=C(c1ccccc1)N1Cc2ccccc2[C@@H]2OC(c3ccc(OCCCO)cc3)=N[C@]2(Cc2ccccc2)C1=O | -0.0231 | 0.483 | 0.0462 | 0.158 | 0.649 | 1.32 | 1.24 | -1.05 (inactive) | -0.171 | -0.208
3 | COC(=O)[C@@]1(Cc2ccccc2)[C@H]2c3cc(C(=O)N(C)C)n(CCSCCO)c3C[C@H]2CN1C(=O)c1ccccc1 | -0.303 | 1.07 | 0.0413 | 0.689 | 1.17 | 1.28 | 1.24 | 1.27 (inactive) | 0.335 | 0.347
4 | CC(=O)N1Cc2ccccc2C[C@@]2(COC(c3ccc(OCCCO)cc3)=N2)C1=O | 1.54 | 0.842 | 0.235 | 0.51 | 1.18 | 1.4 | 1.07 | -0.41 (inactive) | 1.83 | -0.21
5 | COC(=O)C(CC#Cc1ccc2c(c1)[C@]1(C(=O)N2)[C@H](c2ccc(O)cc2)N2[C@H](c3ccccc3)[C@H](c3ccccc3)OC(=O)[C@H]2[C@@H]1C(=O)Nc1nc2ccccc2s1)C(=O)OC | -0.386 | 0.372 | 0.0402 | 1.08 | 1.23 | 1.44 | 1.24 | -0.532 (inactive) | 0.313 | -0.0672
6 | COC(=O)[C@@]1(Cc2ccc(F)cc2)[C@H]2c3cc(C(=O)N(C)C)n(CC4CC4)c3C[C@H]2CN1C(=O)c1ccccc1 | 2.43 | 1.04 | 0.833 | 1.27 | 1.58 | 1.6 | 1.26 | -0.115 (inactive) | 2.76 | 0.741
7 | COCCOC(=O)N1C(=O)[C@@]2(c3cc(C#CC4=CCCCC4)ccc31)[C@H](C(=O)Nc1nc3ccccc3s1)[C@H]1C(=O)O[C@H](c3ccccc3)[C@H](c3ccccc3)N1[C@@H]2c1ccccc1OCCO | 0.346 | 0.189 | 0.0871 | 0.77 | 1.49 | 1.15 | 1.08 | 1.29 (inactive) | 0.965 | 0.463
8 | C#CCN(Cc1ccccc1Br)C(/C=C/c1ccccc1)CO (stereo not given) | 0.389 | 0.0837 | -0.148 | 0.0126 | -0.619 | -0.17 | -0.131 | -1.83 (inactive) | -0.481 | -0.236
9 | O=C(NCc1ccccc1)[C@@H]1c2ccccc2C(=O)N(CC23CC4CC(CC(C4)C2)C3)[C@H]1c1ccc(CO)cc1 | -0.906 | 0.0469 | -0.0494 | 0.484 | 1.01 | 1.45 | 1.2 | -3.34 (inactive) | 0.193 | -0.0994
10 | C=CCOC(=O)[C@H]1[C@@H]2C(=O)O[C@@H](c3ccccc3)[C@@H](c3ccccc3)N2[C@@H](c2ccc(OCCOC(=O)[C@@H]3C[C@@H]4C(=O)N[C@@H](CCCCN(C)C)C(=O)N4[C@@H]3c3ccc(O)cc3)cc2)[C@]12C(=O)Nc1ccc(I)cc12 | -0.617 | 1.04 | -0.0468 | 0.589 | 0.766 | 1.27 | 1.33 | -0.694 (inactive) | 0.429 | -0.112
11 | C=CCNC(=O)[C@H]1[C@@H]2C(=O)O[C@@H](c3ccccc3)[C@@H](c3ccccc3)N2[C@@H](c2ccc(O)cc2)[C@]12C(=O)N(C(=O)OCCOC)c1ccc(C#CCNC(N)=O)cc12 | -0.14 | -0.019 | -0.0996 | 0.379 | 0.729 | 0.0037 | 0.879 | -0.226 (inactive) | 0.007 | 0.0722
12 | Cc1ccc(S[C@]2(C(=O)NCC(F)(F)F)CC(=O)N(C(C)C)[C@@H]2c2ccc(CO)cc2I)cc1 | 0.163 | -0.98 | -0.04 | 0.0063 | -0.806 | 1.08 | -0.395 | -0.0636 (inactive) | -0.349 | -0.374
13 | [N-]=[N+]=NCc1ccccc1C[C@]1(C(=O)O)N=C(c2ccc(OCCCO)cc2)O[C@H]1c1ccccc1N=[N+]=[N-] | -0.146 | 0.268 | -0.0004 | 0.833 | 1.52 | 1.78 | 1.25 | -1.47 (inactive) | 0.921 | 0.138
14 | CCOC(=O)C1=CCC(c2ccc(C)cc2)N(S(=O)(=O)c2ccc(C)cc2)C1 (stereo not given) | 0.464 | -0.0577 | -0.0499 | 0.101 | 0.255 | 0.38 | 0.923 | -4.43 (inactive) | 0.261 | -0.0994
15 | CC(C)(C)OC(=O)CC[C@]12N=C(c3ccc(OCCCO)cc3)O[C@H]1c1ccccc1N(CCS(=O)(=O)c1ccccc1)C2=O | 0.144 | 0.433 | -0.0024 | 0.137 | 1.42 | 0.882 | 1.26 | 0.281 (inactive) | 0.682 | 0.0139
16 | C=CCN(Cc1ccccc1)C(=O)C(c1cccs1)N(CCOCCO)C(=O)/C=C\C(=O)O (stereo not given) | 0.713 | -1.43 | -0.203 | -0.873 | -1.04 | -0.353 | -0.421 | 0.919 (inactive) | -1.59 | -0.341
17 | O=C1OCCC/C=C\[C@H]2OC34C=CCN(CCN5CCOCC5)C(=O)[C@H]3N(CCCO)C(=O)[C@@H]4C12 (stereo not given in full) | -0.0893 | 0.95 | -0.168 | -1.07 | -0.793 | 1.47 | 0.993 | 0.562 (inactive) | -0.209 | -0.216
18 | COc1ccc([C@H]2OC[C@@H]3CC4(CC=CC4)C(=O)N32)cc1 | 0.0596 | -0.407 | -0.129 | 0.479 | -0.321 | -0.105 | 1 | 1.43 (inactive) | -0.0135 | -0.236
19 | C=CCOC(=O)[C@@H]1[C@H]2C(=O)O[C@H](c3ccccc3)[C@H](c3ccccc3)N2[C@H](c2ccc(OCCOC(=O)[C@@H]3C[C@@H]4C(=O)N[C@@H](CCCC[N+](C)(C)C)C(=O)N4[C@@H]3c3cccc(OCCO)c3)cc2)[C@@]12C(=O)Nc1ccc(I)cc12 | 0.443 | 0.54 | 0.0378 | 0.291 | 0.872 | 0.498 | 1.23 | 3.07 (inactive) | 0.493 | -0.117
20 | C=CCNC(=O)[C@@H]1[C@H]2C(=O)O[C@H](c3ccccc3)[C@H](c3ccccc3)N2[C@H](c2ccccc2OCCO)[C@@]12C(=O)N(C(=O)OCCOC)c1ccc(C#CCNC(N)=O)cc12 | -0.14 | 0.428 | -0.0864 | 0.354 | 0.524 | 1.27 | 0.958 | -0.623 (inactive) | -0.0306 | 0.251
21 | CCCC=C(CCC)[C@@H](NC(=O)Oc1ccc(F)cc1)c1ccc(C(=O)OC)cc1 | 0.415 | 0.175 | 0.0883 | 0.48 | 1.52 | -0.454 | 0.482 | -3.81 (inactive) | 0.794 | -0.121
22 | COC(=O)[C@@]1(Cc2ccc(OC)cc2)[C@H]2c3cc(C(=O)N4CCCC4)n(Cc4ccc(OC)c(OC)c4)c3C[C@H]2CN1C(=O)c1ccccc1 | 1.65 | 0.188 | 0.636 | 0.199 | 1.72 | 2.16 | 1.07 | 2.25 (inactive) | 1.74 | 0.319
23 | COC(=O)c1c(CC[C@@H](CO)NC(=O)N[C@@H](C)Cn2cc(C3(O)CCCCC3)nn2)oc(C(C)=O)c1C(=O)OC | -0.548 | 1.14 | -0.0512 | 1.01 | 1.25 | 0.518 | 1.3 | 1.2 (inactive) | 0.817 | -0.184
24 | COc1ccc([Si](C)(C)[C@H]2[C@H](CC(=O)N3Cc4ccccc4C[C@H]3CO)O[C@@]3(C(=O)N(Cc4ccc(N5CCC5=O)cc4)c4ccccc43)[C@@H]2C)cc1 | 0.061 | 0.859 | 0.0967 | 0.265 | 0.198 | 1.08 | 1.2 | -4.57 (inactive) | 0.983 | 0.115
25 | C=CCN1C(=O)[C@@]2(O[C@@H](CCO)[C@H]([Si](C)(C)c3ccc(OC)cc3)[C@H]2C)c2cc(NC(=O)c3ccc(OC)cc3)ccc21 | -0.114 | 0.612 | -0.0739 | -0.0379 | 0.454 | 0.213 | 0.949 | -0.797 (inactive) | 0.171 | -0.0003
26 | O=C1O[C@H](c2ccccc2)[C@H](c2ccccc2)N2[C@H]1[C@@H](C(=O)Nc1nc3ccccc3s1)[C@]1(C(=O)Nc3ccc(C#CCCO)cc31)[C@H]2c1ccc(OCCO)cc1 | -0.379 | 0.135 | 0.0401 | 1.14 | 1.19 | 0.887 | 0.975 | -0.0455 (inactive) | 0.119 | 0.224
27 | COc1ccc([C@H]2C[C@H]3C(Br)=C[C@@H]2C(=O)[C@]32CO2)cc1 | 0.203 | 0.133 | -0.083 | -0.126 | -0.239 | -0.152 | -0.577 | 1.96 (inactive) | 0.0125 | -0.0618
28 | O=C1OCCC/C=C\[C@H]2OC34C=CCN(Cc5ccccc5)C(=O)[C@H]3N(CCCCCCO)C(=O)[C@@H]4C12 (stereo not given in full) | 1.26 | 1.37 | -0.0956 | -0.437 | -0.793 | 1.31 | 1.31 | 0.247 (inactive) | -0.467 | -0.0003
29 | CC(C)C[C@@H]1NC(=O)[C@@H]2C[C@H](C(=O)NCCCCCN)[C@H](c3cccc(OCCO)c3)N2C1=O | 0.235 | -0.0087 | 0.0465 | 0.796 | 0.128 | 1.4 | 1.29 | -0.284 (inactive) | 0.393 | 0.28

— PubChem BioAssay
